Screens (PubChem)
USP17 inh: inhibitors of human USP17 deubiquitinase | A8MUK1 | purified USP17, Ub-rhodamine cleavage fluorescence, 3 h | inhibition, % at 50 µM | 6.5% of 47,000 active | AID 1645855
Target sequence (A8MUK1 whole entry, looked up): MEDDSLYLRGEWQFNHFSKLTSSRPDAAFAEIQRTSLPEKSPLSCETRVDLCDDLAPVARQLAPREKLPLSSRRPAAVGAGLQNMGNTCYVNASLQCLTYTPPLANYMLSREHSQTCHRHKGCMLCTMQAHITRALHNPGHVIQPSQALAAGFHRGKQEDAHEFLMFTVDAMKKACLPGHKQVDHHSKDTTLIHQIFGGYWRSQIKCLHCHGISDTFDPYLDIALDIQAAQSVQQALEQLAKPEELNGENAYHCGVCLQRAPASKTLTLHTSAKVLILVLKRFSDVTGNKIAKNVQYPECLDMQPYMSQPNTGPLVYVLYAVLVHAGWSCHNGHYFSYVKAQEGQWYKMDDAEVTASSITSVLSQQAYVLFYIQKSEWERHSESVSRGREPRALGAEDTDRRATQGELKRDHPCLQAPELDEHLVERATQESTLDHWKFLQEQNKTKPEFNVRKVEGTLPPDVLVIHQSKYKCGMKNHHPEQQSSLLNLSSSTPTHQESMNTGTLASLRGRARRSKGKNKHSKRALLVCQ
USP30 inh: human USP30 deubiquitinase inhibition | Q70CQ3 | purified USP30, Ub-rhodamine cleavage fluorescence | inhibition, % at 25 µM | 5.3% of 47,000 active
Large screens that a line does not name were inactive. The list is not random: actives were taken first. Their share in the collection is about 9.6%. Rule as the data show it: active = inhibition above about 30%; inactive = the rest.

O=C(c1ccc(=O)[nH]c1)N1C[C@H]2CC[C@@H](Oc3cccnc3)[C@H]2C1	none
COc1ccc(C(=O)Nc2ccc(-c3ccccc3)cc2)cc1OC	none
COc1cccc(CNC(=O)CN2C(=O)[C@@H]3CCCN3c3ncccc32)c1	none
O=C(Cn1cnc2cc([N+](=O)[O-])ccc2c1=O)NCc1ccc2c(c1)OCO2	none
O=C(CN1C[C@@H](c2cccnc2)[C@@]2(CCCC(=O)N2)C1)NCCOc1ccccc1	none
Cc1ccc(Cl)cc1NC(=O)c1cc(-c2ccccn2)n[nH]1	USP17 inh 73
CCCCN1CC(C(=O)Nc2ccc(C(=O)Nc3ccc(Cl)cc3)cc2)CC1=O (stereo not drawn)	USP30 inh 64
CN1C(=O)COc2ccccc2C/C=C/C[C@@H]2[C@H]1CCCN2C(=O)CC1CCOCC1	none
O=C(CCc1nnc2n(Cc3ccccc3)c(=O)c3ccccc3n12)NC1CCN(Cc2ccccc2)CC1	none
Cn1ccc2ccn(CC(=O)NCc3ccc4c(c3)OCO4)c(=O)c21	none
COCCn1ccc2nc(C)c(C(=O)NCc3ccco3)cc2c1=O	none
CCN(Cc1ccccc1)C(=O)C1c2c(ncn2C)CCN1Cc1cccnc1 (stereo not drawn)	none
O=C(NNC1=NC2(CCCC2)Cc2ccccc21)c1cccnc1	USP30 inh 31.9
O=C(Nc1ccccc1)Nc1nccn(-c2ccc3c(c2)CCC3)c1=O	USP17 inh 30.3, USP30 inh 39.0
CC(CNC(=O)c1cnn2c3c(cnc12)CCCC3)c1ccccc1 (stereo not drawn)	USP30 inh 30.6
COc1cccc(NS(=O)(=O)c2ccc(-c3cc(C)[nH]n3)s2)c1	none
CC(C)c1cc(Nc2cccc(F)c2)n2nc(-c3cccnc3)nc2n1	USP17 inh 34.3, USP30 inh 53.1
Cc1nc(C)c(-c2ccc(SCC(=O)Nc3ccc4c(c3)OCCO4)nn2)s1	none
CCCCN1CC(C(=O)Nc2ccc(C(=O)Nc3ccc(Cl)c(Cl)c3)cc2)CC1=O (stereo not drawn)	none
CSc1nnc(COc2cccc3ccc(C)nc23)n1C	none
Cc1ccc(NC(=O)Cn2c(=O)n(CCC(=O)NCCc3ccccc3)c(=O)c3ccccc32)cc1C	none
COc1ccc(-n2cc(C(=O)NCCc3ccc(F)cc3)nn2)cc1	none
CN(C)C(=O)CN1CCC2(CCC(c3cccnc3)c3ccccc32)CC1 (stereo not drawn)	none
CCn1c(=O)c(CCC(=O)NCc2ccccc2F)nc2c(C)nn(-c3ccccc3)c21	none
O=C(NC1CC1)c1ccc2c(=O)n3c(nc2c1)CCCC3	none (no result: USP30 inh)
COCCn1c(SCC(=O)Nc2ccccc2C(F)(F)F)nnc1-c1c[nH]c2ccccc12	none
COc1ccccc1NC(=O)CSc1nnc(-c2cc3ccccc3n2C)o1	none
O=C(Cn1c(N2CCC(Cc3ccccc3)CC2)nc2ccccc21)c1ccccc1	USP30 inh 42.3
Fc1cccc(-c2cnc3ccc(NCCCN4CCOCC4)nn23)c1	none
COc1cc(NC(=O)C2CCCN(C(=O)c3ccc(Cl)cc3)C2)cc(OC)c1 (stereo not drawn)	none
O=C(Cc1ccccc1F)N1CCN(C(=O)c2cc(-c3ccccn3)n[nH]2)CC1	none
O=C(Nc1cccc(S(=O)(=O)NC2=NCCC2)c1)c1cc(-c2ccccc2)n[nH]1	USP17 inh 39, USP30 inh 37
CC(Nc1ccccc1Oc1ccccc1)C(=O)N1CC(=O)Nc2ccccc21 (stereo not drawn)	none
CC12CCCC(O1)c1c(cc3c(c1O)C(=O)c1c(O)cc(O)cc1C3=O)O2 (stereo not drawn)	none
O=C(Cn1c(=O)ccn(Cc2ccccc2)c1=O)NCc1ccco1	none
O=C(COc1ccccc1-c1nnc(-c2ccccc2)o1)NCc1ccc2c(c1)OCO2	none
Cc1c(Cl)cccc1NC(=O)Cn1ccc2ccccc2c1=O	USP17 inh 71
CCc1ccc(N2CC(C(=O)OCc3cc(=O)oc4c(C)c(C)ccc34)CC2=O)cc1 (stereo not drawn)	USP17 inh 30.9, USP30 inh 45.0
O=S(=O)(Nc1ccccc1-c1ccccc1)c1ccccc1F	none
COc1cccc(NC2=NS(=O)(=O)c3ccccc32)c1	USP17 inh 40.8, USP30 inh 41.3
COc1cccc(CN2CCC3(Cc4ccccc4CNC3=O)C2)n1 (stereo not drawn)	none
CCN1C(=O)Cc2cc(NS(=O)(=O)c3cc(C)ccc3OC)ccc21	USP17 inh 47.2
Cc1cccc(C(C)C)c1NC(=O)CN1c2ccc(F)cc2-c2ccccc2S1(=O)=O	USP30 inh 30.1
CSc1cccc(NC(=O)Cn2cnc3c(-c4ccc(F)cc4)nsc3c2=O)c1	none
CCOCCCn1c(SCC(=O)Nc2ccccc2C(F)(F)F)nc2ccccc2c1=O	USP17 inh 44, USP30 inh 55
O=C(Oc1ccc(-c2nccc(-c3cccs3)n2)cc1)C1CCCCC1	none
Cc1cnc(-c2cc(CC3CCN(Cc4scnc4C)C3)ncn2)[nH]1 (stereo not drawn)	none
Cc1nnc(-c2cccc(NC(=O)C3CCN(Cc4ccc5c(c4)CCO5)CC3)c2)s1	none
CCc1cccc(NC(=O)CCc2nc3c(C)nn(-c4ccccc4)c3n(C)c2=O)c1	USP17 inh 48.0
Cc1cc(Nc2ccc(Cl)cc2)n2nc(-c3cccnc3)nc2n1	none
CC(C)n1c(N2CCN(C)CC2)nc2c1c(=O)[nH]c(=O)n2C	none
O=C(Nc1ccc(Cl)cc1)c1cc(-c2ccccn2)n[nH]1	none
Cc1nc(NCC2CCN(C(=O)NCCN)CC2)c2cc(Cl)ccc2n1	none
O=C(CN1CCC2(CC1)N=C(c1ccc(F)cc1)C(=O)N2)NCc1ccc(Cl)cc1	none
CCCCN1C(=O)c2c(NC(C)=O)c3cc(F)ccc3n2CC1(C)C(=O)NCCC(C)C (stereo not drawn)	none
CCC(=O)Nc1c(C)noc1/C=C\c1ccc(S(=O)(=O)Nc2ccc(F)cc2F)cc1	USP30 inh 45.6
N#Cc1cccc(NC(=O)c2ccc3c(=O)n4c(nc3c2)CCCCC4)c1	USP17 inh 36.2
CCN1C(=O)[C@H]2CN(c3ncccn3)C[C@H]2C12CCN(C(=O)c1cccnc1)CC2	none
COc1ccccc1C(=O)NCc1nc2ccccc2n1Cc1cc(C)ccc1C	USP17 inh 67.1, USP30 inh 70.6
COc1cccc2c1C(=O)c1ccc3c(c1C2=O)C(=O)C[C@@H](C)C3	USP17 inh 30.2
Cn1cccc1C(=O)Nc1cnn(-c2ncc(N3CCCCC3)cn2)c1	none
Cc1ccc(-c2[nH]ncc2CN2CCN(c3cccc(C)c3C)CC2)cc1	none
Fc1cccc(Cl)c1CSc1nnc(Cc2sc(-c3ccccc3)nc2-c2ccccc2)o1	none
CC1(C)c2[nH]c3ccccc3c2C[C@@H]2C(=O)N(CC3CCCO3)CC(=O)N21 (stereo partly drawn)	none
CCC(C)NC(=O)Cn1cc(-c2nnc(CN3CCC(C)CC3)o2)c2ccccc21 (stereo not drawn)	USP30 inh 36.1
Cc1nc(C2CCN(C(=O)c3ccccc3)CC2)nc2c1CCC(=O)N2Cc1ccccn1	none
CC1=NS(=O)(=O)N(Cc2ccccc2)C=C1C(=O)Nc1ccc(C)cc1	none
Clc1cccc(-n2ncc3c2ncn2nc(Cc4cccc5ccccc45)nc32)c1	none
O=C(COc1ccc(C(=O)OCc2csc(-c3ccccc3)n2)cc1)Nc1cccc(C(F)(F)F)c1	USP17 inh 31, USP30 inh 33
